This is an account of results in PubChem BioAssay (NCI).

The panel holds about 83,000 compounds, 20% with a hit somewhere; the sample as a whole holds those more often.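 Treatment: one concentration, 48 hours, 96-well format. Scoring: percent growth, with anything below 10 considered active.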 A number with no mark means an inactive call. Activity calls are given as the source filed them.

What all share (experiment): NCI-60 one-dose screen, 48 h (100 = growth as untreated, 0 = no growth, -100 = all killed)
Common to all, as to settings: 10 µM unless noted

Assay [1] relates to HCT-15 colon.
Assay [2] deals with HT29 colon.
Assay [3] relates to SNB-75 CNS.
The subject of assay [4] is SNB-19 CNS.
For assay [5], the system named is U251 CNS.
In assay [6] the test system is PC-3 prostate.
The test system of assay [7] is SK-MEL-5 melanoma.
Assay [8] deals with UACC-62 melanoma.
The subject of assay [9] is LOX IMVI melanoma.
The subject of assay [10] is SK-MEL-28 melanoma.
In assay [11] the test system is SK-MEL-2 melanoma.
The subject of assay [12] is EKVX NSCLC.
Assay [13] has as its system SN12C renal.
In assay [14] the test system is UO-31 renal.
Assay [15] deals with TK-10 renal.
Assay [16] deals with ACHN renal.
Assay [17] deals with CAKI-1 renal.
The subject of assay [18] is A498 renal.
Assay [19] has as its system CCRF-CEM leukemia.
The subject of assay [20] is MOLT-4 leukemia.

Turning to `N#CSc1c[nH]c2cccc(/C=C/C(=O)/C=C(/C=C/c3cccc4[nH]cc(SC#N)c34)OB(F)F)c12`, the growth in assay [1] is -73.6% (active); in assay [2] it was -74.5% (active); in assay [3], -31.5% (active); in assay [4] it was 19.1%; in assay [5] it was -83.3% (active); in [6], -19.6% (active). Also, the growth in assay [7] was -74.1% (active); in assay [8], -50.5% (active); in assay [9], -85.4% (active); in [10], -47.9% (active); in assay [11], -65% (active); in [12] it was -10.4% (active). The growth was -21.8% (active) in [13]; -76% (active) in [14]; -51.7% (active) in assay [15]; -48.9% (active) in assay [16]; -12.5% (active) in assay [17]; 28.2% in assay [18]. The growth in [19] was -10.9% (active); in [20], -14.4% (active).
As for `O=C(N/N=C/c1ccc(Cl)cc1)c1[nH]c2ccc(Cl)cc2c1-c1ccccc1`, the growth was 11.2% in assay [1]; 19.4% in assay [2]; 70.5% in assay [3]; 15.1% in assay [4]; 10.4% in assay [5]; 17.2% in assay [6]. The growth in assay [7] was -36.6% (active); in assay [8], 30.7%; in assay [9] it was 19%; in assay [10], 93.3%; in assay [11] it was -9.34% (active); in assay [12] it was 40.7%. Moreover, the growth in assay [13] is 28.1%; in assay [14], 24.7%; in assay [15] it was 51.8%; in assay [16], 28.4%; in [17], 20.9%; in assay [18] it was 36.2%. Further, the growth in [19] is 19.3%; in assay [20], 33.7%.
`O=C(CN1CCCCC1)Nc1nc(-c2cc3ccccc3oc2=O)cs1`: the growth in assay [1] was 102%; in assay [2], 100%; in [3] it was 82.4%; in [4], 100%; in [5] it was 97.4%; in assay [6] it was 97.8%. Moreover, the growth in [7] is 96%; in assay [8] it was 91.7%; in [9], 101%; in assay [10], 102%; in assay [11] it was 112%; in assay [12], 96.1%. The growth in assay [13] is 96.1%; in assay [14] it was 82.9%; in [15] it was 138%; in assay [16], 100%; in assay [17] it was 95.9%; in assay [18] it was 97.3%. The growth is 102% in assay [19] and 98.9% in assay [20].
For `COc1ccc(/C=N/NC(=O)c2ccc(-n3cc(-c4ccccc4)nn3)cc2)cc1OC`, the growth was 97.6% in [1]; 100% in assay [2]; 94% in assay [3]; 107% in assay [4]; 106% in assay [5]; 94% in [6]. In addition, the growth in assay [7] is 89.2%; in [8], 76.7%; in [9], 94.5%; in assay [10], 88.8%; in [11] it was 108%; in assay [12] it was 102%. The growth is 103% in [13]; 108% in [14]; 113% in assay [15]; 98% in assay [16]; 81% in [17]; 100% in assay [18]. Besides, the growth in [19] is 99.2%; in assay [20], 95.6%.
For `COc1ccc(Cc2cnc(NC(=O)c3cc(C)oc3C)s2)cc1`, the growth in assay [1] was 26.9%; in assay [2] it was 13.6%; in assay [3], -8.41% (active); in [4] it was 38.7%; in [5], 35.8%; in assay [6] it was 39.3%. The growth in assay [7] is 25.8%; in assay [8] it was 27.1%; in assay [9], 39.9%; in assay [10], 54.3%; in assay [11] it was 47.7%; in assay [12] it was 36.8%. Further, the growth in assay [13] is 42.7%; in assay [14], 39.6%; in assay [15] it was 58%; in assay [16], 40.3%; in [17], 25.3%; in [18] it was 16.5%. The results for the growth in assay [19] and in [20] were 29.3% and 19.2%, respectively.
As to `O=C1/C(=C/c2cccc(F)c2)CN(C(=O)C(Cl)Cl)C/C1=C\c1cccc(F)c1`, the growth was -64.7% (active) in assay [1]; 1.62% (active) in assay [2]; -52.2% (active) in assay [3]; -88.2% (active) in assay [4]; -90.2% (active) in [5]; -77.8% (active) in [6]. Further, the growth in assay [7] was -82.2% (active); in assay [8], -83.5% (active); in assay [9], -92.1% (active); in [10], -80.3% (active); in [11], -38.1% (active); in assay [12] it was -7.73% (active). The growth in assay [13] is -90.3% (active); in assay [14], -85.5% (active); in assay [15], -78.8% (active); in assay [16], -97.7% (active); in assay [17], -75.6% (active); in assay [18], -80.1% (active). The growth in [19] was 0.153% (active); in assay [20], -23.3% (active).
Consider `Nc1ncnc2c1C(c1ccc(Br)cc1)c1sc3c(F)cccc3c1O2` (stereo not given), for which the growth was 97.1% in [1]; 100% in [2]; 83.7% in assay [3]; 110% in [4]; 98% in assay [5]; 87.4% in [6]. The growth is 96.2% in assay [7]; 80.1% in assay [8]; 82.9% in assay [9]; 119% in assay [10]; 110% in assay [11]; 69.3% in assay [12]. Further, the growth is 104% in [13]; 64.2% in assay [14]; 119% in [15]; 93.7% in [16]; 79.4% in assay [17]; 114% in [18]. Moreover, the figures for the growth in assay [19] and in assay [20] were 97.8% and 101%, respectively.
In the case of `C=C1C(=O)O[C@H]2[C@H]1CC/C(COC(=O)NCc1ccc(Cn3c(=O)sn(CCCCC)c3=O)cc1)=C\CC[C@@]1(C)O[C@@H]21`, the growth is 16.8% in assay [1]; -33.4% (active) in assay [2]; 74.4% in [3]; 85.9% in [4]; 52% in assay [5]; 46.4% in [6]. Moreover, the growth in assay [7] was 91.6%; in assay [8] it was 46.5%; in [9] it was -11.6% (active); in assay [10] it was 47%; in assay [11], 76.3%; in assay [12], 84.3%. For the same molecule, the growth in assay [13] is 22.8%; in assay [14] it was 6.58% (active); in [15], 2.53% (active); in assay [16], 26.5%; in assay [17], 36.4%; in assay [18] it was 84.9%. Besides, the growth in [19] is -22% (active); in [20], -15% (active).
